Compound activity: PubChem BioAssay, National Center for Advancing Translational Sciences (NCATS)
Pol beta inh = blocks human DNA polymerase beta activity | actives 1.3% (n = 340,000) | P06746 | Potency, µM (series often up to 114 µM), for inactives: at the top dose activity change, negative = inhibition, actives largely listed as inhibitors | Pol beta primer extension/strand displacement, fluorescence kinetic | AID 485314; note: potency is the fitted concentration of half-maximal effect; % is set by controls: 0 for no effect and ±100 for the full control effect
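Pol beta (10 nM) and compounds were preincubated 15 min at room temperature, then 50 nM substrate (final) started primer extension/strand displacement. Reads were taken at 0 and 10 min; concentration-response data were fitted to a four-parameter Hill equation.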
PI5P4Ka inh = blocks human PI5P4K alpha kinase activity; P48426; PI5P4Kalpha enzyme, ADP-Glo luminescence, 60 min; active compounds read low; max response, %; actives 1.2% (n = 330,000); AID 652105; active = max response of -50% or lower; inconclusive = between -30% and -50%; inactive = -30% or higher; note: value at the top dose of about 77 µM; % is set by controls: 0 for no effect and ±100 for the full control effect
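ADP-Glo luminescence end-point read after a 60 min room-temperature kinase reaction of PI5P4Kalpha plus substrate, initiated with ATP at 5 microM final. Buffer: 0.038 M HEPES pH 7.4, EGTA, 0.1% CHAPS, 5% DMSO.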
Pol iota inh = inhibitors of human DNA polymerase iota | Q9UNA4 | AID 588590 | Potency, µM (doses to about 115 µM), inactives show top-dose activity, negative = inhibition, usual class: inhibitors | actives 1% (n = 390,000) | Pol iota fluorescent replication assay, 10 min; note: potency is the fitted concentration of half-maximal effect
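Fluorescent replication assay read twice, at 0 min and 10 min after adding 50 nM (final) substrate. Enzyme (10 nM) and compounds were first incubated 15 min at room temperature; enzyme-free buffer wells were negative controls.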
POLK inh = DNA polymerase kappa (human) inhibition. Q9UBT6. purified Pol kappa, fluorescent DNA synthesis assay, 10 min. Potency, µM (titrated, usually from 107 µM), for the others: top-dose activity, negative = inhibition, actives largely listed as inhibitors. actives 0.53% (n = 400,000). AID 588579; note: potency is the fitted concentration of half-maximal effect; % is set by controls: 0 for no effect and ±100 for the full control effect
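Activity was followed as the change in fluorescence between reads at 0 and 10 min after starting the reaction with 50 nM substrate. Beforehand, 10 nM polymerase had been preincubated with compound for 15 min at room temperature.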
Pol eta inh = blocks human DNA polymerase eta activity. AID 588591. recombinant Pol eta, fluorescent DNA replication assay. actives 1.2% (n = 390,000). Potency, µM (titrated, usually from 114 µM), for the others: at the top dose activity change, negative = inhibition, most hits filed as inhibitors; note: potency is the fitted concentration of half-maximal effect; % is set by controls: 0 for no effect and ±100 for the full control effect
Target sequence (Q9Y253 whole entry, looked up): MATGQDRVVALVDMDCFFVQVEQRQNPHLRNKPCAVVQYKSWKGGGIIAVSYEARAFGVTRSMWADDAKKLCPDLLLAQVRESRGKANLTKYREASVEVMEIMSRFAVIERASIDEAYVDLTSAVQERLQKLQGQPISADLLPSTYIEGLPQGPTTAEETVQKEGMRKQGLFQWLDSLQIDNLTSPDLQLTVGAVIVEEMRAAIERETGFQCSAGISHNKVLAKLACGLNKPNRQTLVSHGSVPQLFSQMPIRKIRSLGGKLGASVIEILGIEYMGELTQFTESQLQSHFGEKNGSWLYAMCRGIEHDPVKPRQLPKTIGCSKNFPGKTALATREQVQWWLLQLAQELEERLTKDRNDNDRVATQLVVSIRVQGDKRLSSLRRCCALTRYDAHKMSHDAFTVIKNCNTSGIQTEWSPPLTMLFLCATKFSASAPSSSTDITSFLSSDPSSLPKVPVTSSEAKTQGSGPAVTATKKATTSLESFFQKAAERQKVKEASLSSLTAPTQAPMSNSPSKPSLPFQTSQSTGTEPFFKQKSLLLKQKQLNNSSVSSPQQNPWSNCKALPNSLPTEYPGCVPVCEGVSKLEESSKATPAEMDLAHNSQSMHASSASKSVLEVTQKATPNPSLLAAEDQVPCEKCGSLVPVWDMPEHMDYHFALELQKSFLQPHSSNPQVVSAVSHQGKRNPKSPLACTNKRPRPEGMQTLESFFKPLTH
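Pol eta at 10 nM preincubated with compounds 15 min at room temperature; reaction started with fluorescent substrate (50 nM final) and read kinetically at 0 and 10 min.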
WRN inhibitor = blocks human WRN helicase; Q14191; WRN helicase unwinding, fluorescent forked duplex, kinetic; Potency, µM (top dose mostly 114 µM), for inactives: at the highest dose activity change, negative = inhibition, actives largely listed as inhibitors; actives 0.46% (n = 360,000); AID 651768; note: potency is the fitted concentration of half-maximal effect; % is set by controls: 0 for no effect and ±100 for the full control effect; nearly all actives have a fitted effect of over 55% in size
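Enzyme (20 nM final) and test compound sit together 15 min at room temperature before substrate addition. Substrate is a single-forked duplex oligonucleotide (100 nM) labelled with fluorophore and quencher, with 2 mM ATP; helicase unwinding raises red fluorescence, read kinetically.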
The depositor's hits bear a star; ? = inconclusive; / = no result shown; [ ] = another dose, or the depositor's remark. Hits are enriched below; roughly 2.8% of the tested compounds scored in any of these assays. Unless noted, calls come from the whole dose curve; as a rule, active = well fitted curve in the direction sought with a large enough effect; inconclusive = small, poorly fitted or top-dose-only effect, or another doubt; inactive = no such curve, though single readings can be large; an effect the other way counts as inactive or inconclusive.

SMILES	Pol beta inh	PI5P4Ka inh	Pol iota inh	POLK inh	Pol eta inh	WRN inhibitor
Fc1ccc(CSc2nc3ccccc3[nH]2)cc1	76.8%	/	70.8µM*	-4.3%	-1.9%	-10.0%
COc1ccc(/C=c2\sc3nc(-c4ccccc4OC)nn3c2=O)c(OC)c1	-23.5%	-4.8	7.0%	-9.0%	?	-9.2%
COC(=O)CCC(=O)OC1(C)C(=O)C2=CN(CC(C)C)C(c3ccc(OC)cc3)=CC2=C(Br)C1=O (stereo unspecified)	5.5%	/	/	/	/	/
NC(=O)c1cccc2c1C(=O)N(C1CCCCC1)C2	?	-26.8	?	?	50.1µM*	-12.1%[57.1 µM]
COc1cccc(Nc2n[nH]c(=S)s2)c1	17.0%	-81.7*	-2.3%	-7.7%	-16.7%	-32.2%[57.1 µM]
Fc1cccc(Cc2c(-c3ccccc3)nc3ccc(Br)cn23)c1	/	-7.1	/	/	/	-12.4%
COC(=O)c1c(SCC(=O)Nc2cccc(C(F)(F)F)c2)[nH]c2ccccc2c1=O	26.1%	/	-16.4%	0.3%	-3.2%	/
O=C(Nc1ccc2c(c1)OCO2)c1cc2ncc(Br)cn2n1	28.2µM*	?	?	-41.1%	3.55µM*	?
O=C(Cn1c(=O)n(-c2ccc(Cl)cc2)c(=O)c2sc3ccccc3c21)NC1CCCC1	33.8%	/	28.7%	5.1%	-1.7%	/
N=C1S/C(=C\c2ccco2)C(=O)N1c1nccs1	?	-15.7	?	-36.2%	?	-7.2%[11.6 µM]
O=S(=O)(Cc1ccco1)Cc1nc(-c2ccc(Cl)cc2)cs1	-0.9%	-0.3	-10.5%	-1.8%	-8.7%	4.5%
COc1ccccc1N1C(=O)C2CC(C)=C(C)CC2C1=O (stereo unspecified)	20.3%	/	7.5%	-5.5%	9.8%	0.2%
O=C(CSc1nnc(-c2ccco2)o1)c1ccccc1	39.8µM*	/	-7.5%	-10.0%	5.1%	-8.5%
O=C(NCCc1ccccc1)/C(=C/c1ccco1)c1ccccc1	35.5µM*	-22.4	-19.2%	-3.2%	?	?
C=CCCC(=O)N1C[C@H]2CON(C)[C@H]2C[C@H]1c1ccc(Br)cc1	/	-0.4	/	/	-20.0%	1.4%
CCCCCCC/C=C\CCCCCCCCC(=O)O	?	/	28.2µM*	?	?	/
COC(=O)c1ccc(COc2ccccc2/C=N/Nc2cccc(C(=O)O)c2)cc1	-3.0%	-17.0	?	?	79.4µM*	-16.9%
O=C(CSc1nnc(-c2ccco2)n1Cc1ccccc1)c1ccccc1	5.5%	1.5	1.9%	-14.5%	?	-13.4%
CCC(=O)Nc1nnc(CCc2ccccc2)s1	-8.2%	?	19.0%	-1.0%	-3.5%	-0.4%
Cn1c(=O)c(-c2ccccc2)nc2cnc(N3CCOCC3)nc21	/	/	/	6.8%[60.1 µM]	/	/
CC1=Nc2ccc(C)cc2/C1=C/c1c(N)n2nc(CC(=O)N3CCOCC3)sc2nc1=O	-1.4%	-16.7	25.7%	-6.2%	-20.3%	-19.0%
COc1ccccc1OCC(=O)N/N=C(\C)c1ccc2ccccc2c1	/	-68.5*	/	/	1.1%	-4.1%
O=C(CSc1ccc(Cl)cc1)Nc1ccc(-c2nc3ccccc3[nH]2)cc1	31.6µM*	?	-44.1%	-16.3%	?	-27.4%
CS(=O)(=O)Nc1cccc(-c2ccc3ncnc(N4CCOCC4)c3c2)c1	/	/	/	4.4%[60.1 µM]	/	/
C/C(=N\NC(=O)c1ccc(N2CCCC2=O)cc1)c1ccc(O)cc1O	-1.8%	0.7	44.7µM*	-21.5%	-4.1%	-10.2%[11.6 µM]
SMILES	Pol beta inh	PI5P4Ka inh	Pol iota inh	POLK inh	Pol eta inh	WRN inhibitor
NC(=O)C(CC(=O)O)NC(=O)[C@@H]1CCOc2c(I)cc([N+](=O)[O-])cc2C(=O)N[C@@H](CCC(=O)O)C(=O)N[C@@H](CO)C(=O)N1 (stereo partly specified)	-10.4%	1.0	?	?	?	-2.8%
CCc1ccccc1N1CC(c2nc3ccccc3n2CCCOc2ccc(Cl)cc2)CC1=O (stereo unspecified)	6.0%	/	-4.4%	-9.8%	-14.2%	/
Cc1cccc(OCC(=O)Nc2ccc(O)c(-c3nc4ccccc4o3)c2)c1	/	/	?	-18.6%	/	/
COc1ccc(OC)c(NC(=O)c2ccc(OC3CSC3)cc2)c1	-2.8%	-4.8	140.5%	0.2%	-17.0%	-5.5%
CCCCNC(=O)N1CCN(c2ccnc3cc(Cl)ccc23)CC1	1.6%	0.9	28.2µM*	-3.3%	?	50.1µM*
COc1cc(/C=C/c2ccc(O)cc2)cc(OC)c1	-27.1%	1.7	-8.3%	-0.8%	-5.2%	0.0%
CC(C)c1cc(-c2cc(C(=O)NCc3ccccc3)on2)nc(NCC2CC2)n1	10.7%	3.5	9.5%	-6.8%	-15.7%	2.8%
NC(=O)CC(NSc1ccccc1[N+](=O)[O-])C(=O)O (stereo unspecified)	19.2%	-57.1*	?	-7.7%	-9.9%	-3.2%
O=C(NCCc1ccccc1)c1cc2ncc(Br)cn2n1	39.8µM*	?	?	-13.9%	?	-23.8%
O=[N+]([O-])c1ccc(N=Nc2ccc(O)c3ccccc23)cc1	/	-65.8*	?	-25.4%	-12.6%	-13.4%
Cc1cc(=O)cc(C)n1-c1ccc2c(c1)nc(C)n2-c1ccccc1	8.4%	/	?	-9.3%[60.1 µM]	-12.9%	-12.4%
CC(=Nc1ccccc1N)c1c(C)cc(=O)n(O)c1O	/	/	/	1.9%[60.1 µM]	/	/
O=C(O)C(Cc1ccccc1)N1C(=O)/C(=C/c2cccc3ccccc23)SC1=S (stereo unspecified)	31.6µM*	/	/	/	/	/
O=C(CSc1nc(=O)n2ccccc2n1)N1N=C(c2cccs2)CC1c1ccc(F)cc1 (stereo unspecified)	/	-0.3	19.9%	-5.8%	-15.4%	0.5%
COC(=O)c1ccccc1NC(=O)/C=C/c1ccco1	-26.2%	?	?	0.0%	17.8µM*	-21.5%
O=C(CSc1ccccc1)N1CCN(c2ccccn2)CC1	0.5%	-0.1	-14.8%	-11.0%	-14.4%	0.8%
COc1ccc(/C=N/NC(=O)c2ccc3nc[nH]c3c2)cc1OC	15.8µM*	7.2	12.6µM*	?	-14.9%	-8.9%
O=C(NCc1nc2ccccc2[nH]1)c1ccc(S(=O)(=O)N2CCCC2)cc1	-3.3%	-1.4	127.7%	1.1%	-11.0%	4.2%
CC(C)(C=O)C1=CC(=O)c2ccccc2C1=O	0.4%	-52.0*	?	3.9%	?	50.1µM*
CCCCN(CCC(=O)O)c1ccc(/C=C/c2ccnc3ccccc23)cc1	/	/	17.4%	-4.8%	/	/
NC(=O)/C(=N\OC(=O)c1ccco1)c1nc(-c2ccc(Br)cc2)cs1	-18.5%	-69.4*	8.1%	-17.1%	-2.0%	-31.7%
Cn1c(N=Nc2ccc(N3CCOCC3)cc2)[n+](C)c2ccccc21	3.4%	?	130.1%	-10.4%	-25.3%	44.7µM*
